CYP2C9 inh – human CYP2C9 inhibition; CYP2C9 Supersomes, luciferin-H conversion, luminescence; AID 777; P11712; 20% of 96,000 active; inhibition, % at 5 µM;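 active means blocking of liver enzyme CYP2C9 beyond about 50% at 5 µM, limit read from the data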
CYP2C9 act – activators of human CYP2C9; 1.4% of 96,000 active; recombinant CYP2C9, luciferin-H conversion, luminescence; active compounds read high; factor 1 = untreated enzyme, 0 = blocked; activation factor at 5 µM;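 active means activation factor of 2 or more for CYP2C9 at a 5 µM dose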
CYP2C19 inhib – blocks human cytochrome P450 2C19 | P33261 | CYP2C19 Supersomes, luciferin-H EGE luminescence, 30 min | inhibition, % at 5 µM | 21% of 96,000 active | AID 778;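 active means CYP2C19 inhibition above a set limit at 5 µM in the primary screen, cut at about 50% in these data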
EphB4 antag – EphB4-ephrin-B2 interaction antagonism | 0.15% of 97,000 active | inhibition, % at 7 µM | EphB4 LBD / TNYL-RAW-Alexa532 peptide, fluorescence polarization;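 active means inhibition above the screen-wide mean inhibition plus 3 SD, cut at about 15% in these data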
CYP2C19 act – cytochrome P450 2C19 (human) activation | AID 1025 | P33261 | recombinant CYP2C19, luciferin-H EGE luminescence; active compounds read high; 0 = fully inhibited enzyme, 1 = untreated enzyme | 96,000 tested, under 10 active | activation factor at 5 µM;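 active means activation factor of at least 2 at 5 µM in the primary screen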
A number is an active result; . = inactive; / = no result given. The list is not random: actives were taken first. Their share in the collection is about 27%.

SMILES	CYP2C9 inh	CYP2C9 act	CYP2C19 inhib	EphB4 antag	CYP2C19 act
C/C(=C\C(=O)c1ccc(Br)cc1)NCc1ccc2c(c1)OCO2	.	.	.	.	.
Cc1cc(C)c2[nH]c(=O)c(C(c3nnnn3Cc3ccc4c(c3)OCO4)N3CCCCC3)cc2c1 (stereo not given)	.	.	.	/	.
C=CCn1c(SCc2ccc(F)cc2)nc2c1c(=O)[nH]c(=O)n2C	.	.	58	.	.
Cc1ccn2c(C(=O)c3ccc(Cl)cc3)cnc2c1	75	.	79	.	.
Cc1ccc(NC(=O)c2ccc(-c3nn(C)c(=O)c4ccccc34)cc2)cc1	57.1	.	.	.	.
Cc1nn(Cc2ccc(Cl)cc2Cl)c(C)c1NC(=O)c1sc2ccccc2c1Cl	.	.	.	.	.
COc1ccccc1NC(=O)CN(Cc1ccco1)C(=O)c1ccc(-n2nc(C)cc2C)cc1	94	.	.	.	.
CCOC(=O)C1=C2SCCN2C(=O)C(C#N)C1(C)C (stereo not given)	.	.	.	.	.
CCOC(=O)Cc1csc(NC(=O)Cc2cccs2)n1	.	.	.	.	.
O=C(Cn1cnc2ccc(Br)cc2c1=O)c1cccs1	52.2	.	77.9	.	.
CS(=O)(=O)N(CC(=O)Nc1cccc(Cl)c1Cl)c1ccccc1	78	.	.	.	.
Cc1cc(C)c(S(=O)(=O)c2c(C)cccc2C)c(OCC(C)C)n1	91.0	.	83.8	.	.
CCOc1ccc(NC(=O)CN2CCN(CC(=O)Nc3ccc(C(=O)OC)cc3)CC2)cc1	.	.	.	.	.
Cc1cc(NC(=O)c2cccc(COc3ccc(Br)cc3)c2)no1	.	.	.	.	.
COc1ccc(-n2nc(C(=O)Nc3ccc4c(c3)OCO4)c3ccccc3c2=O)cc1	79	.	.	/	.
CCOC(=O)Nc1ccc2c(c1)ncn2C1CCCCC1	.	.	.	.	.
CCC(CC)C(=O)N(CCc1ccc(OC)cc1)Cc1nc2ccccc2c(=O)[nH]1	.	.	.	.	.
CCN1CCN(Cc2oc(CO)cc(=O)c2O)CC1	.	.	.	.	.
O=C(CCSCCC(=O)NCc1cccs1)NCc1cccs1	62.5	.	.	/	.
CCC(C)c1ccc(O)c(NC(=O)c2cncc(Br)c2)c1 (stereo not given)	50	.	.	.	.
CC1=C(C)NC(=S)SC1	.	.	.	.	.
COc1ccc(NC(=O)CCN2CCCCC2)cc1	.	.	.	.	.
COC(=O)C(NC(=O)c1ccccc1C)(Nc1ncc(S(=O)(=O)c2ccc([N+](=O)[O-])cc2)s1)C(F)(F)F (stereo not given)	60	.	.	.	.
Cc1ccc(SCCNC(=O)CN(c2ccc3c(c2)OCO3)S(C)(=O)=O)cc1	92	.	92	.	.
CCc1nc(NCCN2CCOCC2)c(C#N)c2c1CCCC2	.	.	68.7	.	.
SMILES	CYP2C9 inh	CYP2C9 act	CYP2C19 inhib	EphB4 antag	CYP2C19 act
O=C(COc1ccc(S(=O)(=O)N2CCCC2)cc1Cl)NC1CCCC1	.	.	.	.	.
CCCNc1nc(-c2ccccc2)c(C(=O)OCC)cc1C#N	57	.	.	.	.
CC1=C(C(=O)OCC(C)C)C(c2ccsc2)NC(=O)N1 (stereo not given)	52	.	65	.	.
COc1ccc(N2CCN(C(=O)c3ccc(Oc4ccc(C(F)(F)F)cn4)cc3)CC2)cc1	.	.	.	.	.
COc1ccc(CCNc2oc(COc3ccccc3F)nc2C#N)cc1OC	91.1	.	96.2	.	.
CN1CCN(C(=O)N2c3ccccc3C=Cc3ccccc32)CC1	.	.	.	/	.
CC(C)Cn1c(SCC(=O)NC(=O)Nc2ccc3c(c2)OCCO3)nc2ccccc2c1=O	.	.	.	/	.
CCC(C)OC(=O)C1=C(C)NC(=O)NC1c1ccc(F)cc1 (stereo not given)	.	.	95	.	.
C=CCNC(=S)NNC(=O)c1ccc2c(c1)OCO2	/	/	/	.	/
Cc1nc2c(Br)cc(Br)cc2cc1O	62	.	.	.	.
Cc1cc2ccccc2c(=O)n1CC(=O)NCC(=O)N1CCN(c2ccccc2F)CC1	.	2.1	.	.	.
O=C(CSc1nnnn1Cc1ccccc1)c1ccccc1	.	.	74	.	.
Cc1ccc(NC(=O)c2ccc(-c3nn(C)c(=O)c4ccccc34)cc2)c(C)c1	.	.	.	.	.
Cc1ccc(S(=O)(=O)N/N=C2/CC(c3ccccc3)Oc3ccccc32)cc1[N+](=O)[O-] (stereo not given)	99	.	67	.	.
Nc1nc2n(n1)C(c1cccc(Cl)c1)CC(c1ccc(F)cc1)N2 (stereo not given)	.	.	89	.	.
Cc1sc2nc(C3CC3)nc(SCC(=O)N3c4ccccc4CC3C)c2c1C (stereo not given)	99	.	65	.	.
Cc1ccc(NC(=O)N(Cc2ccc3c(c2)OCO3)Cc2cc3cc4c(cc3[nH]c2=O)OCCO4)cc1	.	.	.	.	.
COc1ccc(Nc2ncc3c(n2)CC(c2ccccc2)CC3=O)cc1 (stereo not given)	.	.	.	/	.
CC(=O)Nc1nc2cc3c(cc2s1)OCO3	.	.	64.4	.	.
CC1CN(C(=O)c2cn3ccccc3n2)CC(C)O1 (stereo not given)	.	.	.	/	.
CC(=O)Nc1sc(NC(=O)c2ccc(C)cc2)nc1-c1cccs1	/	/	/	.	/
CC(C)CCn1cnc2c([nH]c3cccc(Cl)c32)c1=O	50.0	.	.	.	.
CN(C)S(=O)(=O)c1ccc(S(=O)(=O)N2CCCC2)cc1	.	.	62	.	.
C=CCSC1=C(C#N)C(c2ccc(OCC)cc2)CC(=O)N1 (stereo not given)	64.8	.	81.7	.	.
Cc1ccc(C)c(OCCCC(=O)Nc2nccs2)c1	.	.	.	.	.
SMILES	CYP2C9 inh	CYP2C9 act	CYP2C19 inhib	EphB4 antag	CYP2C19 act
CN(CC(=O)Nc1ccccc1N1CCOCC1)S(=O)(=O)c1ccc(F)cc1	.	.	.	.	.
COCCCNC(=O)C1CCC(=O)N1Cc1ccccc1Cl (stereo not given)	.	.	.	.	.
O=[N+]([O-])c1ccc(-c2nc3ccc([N+](=O)[O-])cc3[nH]2)cc1	.	.	.	.	.
CCOc1ccc(-c2cc(CCCC(=O)Nc3cccc(OC)c3)no2)cc1	.	.	.	/	.
COc1ccccc1/C=c1\sc2nc(-c3cccs3)nn2c1=O	/	/	/	.	/
CCC1CCCCN1C(=O)CSc1nnc(-c2ccc(Cl)s2)o1 (stereo not given)	.	.	95.0	.	.
Cc1ccc(NC(=O)c2cc(S(=O)(=O)N3CCCCC3)ccc2N2CCOCC2)cc1F	68	.	.	.	.
Cc1nn(CCC#N)c2nc(C(F)(F)F)[nH]c(=O)c12	.	.	.	/	.
COc1ccc(-n2c(SC3CCOC3=O)nc3ccccc3c2=O)cc1OC (stereo not given)	69.2	.	.	.	.
COC(=O)c1cc2oc(C)cc2n1CC(=O)Nc1ccc(OC)c(OC)c1OC	63.1	.	59.3	.	.
O=C(O)C1C(C(=O)Nc2ccc(Cl)cc2)C2C=CC1C21CC1 (stereo not given)	.	.	.	.	.
Cc1ccc(-c2nc(C#N)c(NCc3cccc4c3OCO4)o2)cc1	.	.	.	.	.
CC(=O)c1cccc(NC(=O)NCc2ccco2)c1	.	.	.	.	.

Assay outcomes from PubChem.
